Assay results from PubChem BioAssay (NCI).
Values joined by “and” are separate entries in the source; they are usually repeats but may differ in a detail not shown here. Equal entries are not always repeated. About 83,000 compounds went through this panel and 20% of them were active in at least one assay; those are over-represented in the sample as a whole.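 96-well plates, one dose, 48 hours. Percent growth reported; active if below 10.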 Active and inactive are the calls of the source.

How the values were obtained:
Assay in all cases: NCI-60 one-dose screen, 48 h (100 = growth as untreated, 0 = no growth, -100 = all killed)
[1] = tested on: HCT-15 colon
[2] = tested on: HT29 colon
[3] = tested on: SNB-75 CNS; conditions: 10 µM unless noted
[4] = tested on: SNB-19 CNS
[5] = tested on: U251 CNS
[6] = tested on: PC-3 prostate
[7] = tested on: SK-MEL-5 melanoma
[8] = tested on: UACC-62 melanoma; conditions: 10 µM unless noted
[9] = tested on: LOX IMVI melanoma
[10] = tested on: SK-MEL-28 melanoma
[11] = tested on: SK-MEL-2 melanoma
[12] = tested on: EKVX NSCLC
[13] = tested on: SN12C renal
[14] = tested on: UO-31 renal
[15] = tested on: TK-10 renal
[16] = tested on: ACHN renal
[17] = tested on: CAKI-1 renal
[18] = tested on: A498 renal
[19] = tested on: CCRF-CEM leukemia
[20] = tested on: MOLT-4 leukemia; conditions: 10 µM unless noted

O=C(O)CN(CCN(CC(=O)O)CC(=O)O)CCN(CC(=O)O)CC(=O)O
growth ([1]; 10 µM unless noted): 9.67% (active) and 99.9% (inactive) and 107% (inactive)
growth ([2]; 10 µM unless noted): 2.39% (active) and 108% (inactive) and 94.8% (inactive)
growth [3]: 9.81% (active) and 87.3% (inactive) and 85.8% (inactive)
growth ([4]; 10 µM unless noted): 27.6% (inactive) and 101% (inactive) and 98.6% (inactive)
growth ([5]; 10 µM unless noted): 4.18% (active) and 106% (inactive) and 94.1% (inactive)
growth ([6]; 10 µM unless noted): 9.35% (active) and 92.8% (inactive) and 93.5% (inactive)
growth ([7]; 10 µM unless noted): 3.74% (active) and 103% (inactive) and 106% (inactive)
growth [8]: 8.73% (active) and 95.6% (inactive) and 101% (inactive)
growth ([9]; 10 µM unless noted): -31.4% (active) and 101% (inactive) and 106% (inactive)
growth ([10]; 10 µM unless noted): 24% (inactive) and 105% (inactive) and 99.4% (inactive)
growth ([11]; 10 µM unless noted): -31.4% (active) and 101% (inactive) and 93.2% (inactive)
growth ([12]; 10 µM unless noted): -24.9% (active) and 105% (inactive) and 111% (inactive)
growth ([13]; 10 µM unless noted): 1.71% (active) and 99.1% (inactive) and 101% (inactive)
growth ([14]; 10 µM unless noted): -3.87% (active) and 77.1% (inactive) and 99.1% (inactive)
growth ([15]; 10 µM unless noted): -24.1% (active) and 110% (inactive) and 94% (inactive)
growth ([16]; 10 µM unless noted): 97.5% (inactive) and 104% (inactive)
growth ([17]; 10 µM unless noted): -7.19% (active) and 87% (inactive)
growth ([18]; 10 µM unless noted): 12.7% (inactive)
growth ([19]; 10 µM unless noted): 5.22% (active) and 97.7% (inactive) and 102% (inactive)
growth [20]: -17.3% (active) and 113% (inactive) and 96% (inactive)

Cc1cc(O)c(C(C)C)cc1N
growth ([1]; 10 µM unless noted): 101% (inactive) and 104% (inactive)
growth ([2]; 10 µM unless noted): 101% (inactive) and 116% (inactive)
growth [3]: 79% (inactive) and 97% (inactive)
growth ([4]; 10 µM unless noted): 117% (inactive)
growth ([5]; 10 µM unless noted): 104% (inactive) and 103% (inactive)
growth ([6]; 10 µM unless noted): 106% (inactive) and 98.4% (inactive)
growth ([7]; 10 µM unless noted): 106% (inactive) and 98.9% (inactive)
growth [8]: 97.5% (inactive) and 111% (inactive)
growth ([9]; 10 µM unless noted): 98.1% (inactive) and 94.7% (inactive)
growth ([10]; 10 µM unless noted): 113% (inactive) and 111% (inactive)
growth ([11]; 10 µM unless noted): 113% (inactive) and 119% (inactive)
growth ([12]; 10 µM unless noted): 95% (inactive) and 104% (inactive)
growth ([13]; 10 µM unless noted): 114% (inactive)
growth ([14]; 10 µM unless noted): 78% (inactive) and 95.5% (inactive)
growth ([15]; 10 µM unless noted): 123% (inactive) and 117% (inactive)
growth ([16]; 10 µM unless noted): 93.3% (inactive) and 100% (inactive)
growth ([17]; 10 µM unless noted): 107% (inactive) and 97.4% (inactive)
growth ([18]; 10 µM unless noted): 92.3% (inactive) and 89.7% (inactive)
growth ([19]; 10 µM unless noted): 105% (inactive) and 88.4% (inactive)

O=[N+]([O-])c1ccc2nc3c4ccccc4c4ccccc4c3nc2c1
growth ([1]; 10 µM unless noted): 80.8% (inactive)
growth ([2]; 10 µM unless noted): 74.6% (inactive)
growth [3]: 74.4% (inactive)
growth ([4]; 10 µM unless noted): 89.2% (inactive)
growth ([5]; 10 µM unless noted): 62.3% (inactive)
growth ([6]; 10 µM unless noted): 55.1% (inactive)
growth ([7]; 10 µM unless noted): 76.8% (inactive)
growth [8]: 86.7% (inactive)
growth ([9]; 10 µM unless noted): 30.8% (inactive)
growth ([10]; 10 µM unless noted): 113% (inactive)
growth ([11]; 10 µM unless noted): 97.6% (inactive)
growth ([12]; 10 µM unless noted): 81.8% (inactive)
growth ([13]; 10 µM unless noted): 81.9% (inactive)
growth ([14]; 10 µM unless noted): 75.3% (inactive)
growth ([15]; 10 µM unless noted): 67.8% (inactive)
growth ([16]; 10 µM unless noted): 57.3% (inactive)
growth ([17]; 10 µM unless noted): 77.9% (inactive)
growth ([18]; 10 µM unless noted): -39.8% (active)
growth ([19]; 10 µM unless noted): 63.1% (inactive)
growth [20]: 89.7% (inactive)

CCc1ccccc1-n1c(N)c(C#N)c(-c2ccc(OC)c(OC)c2)c(C#N)c1=O
growth ([1]; 10 µM): 101% (inactive)
growth ([1]; 100 µM): 81.2% (inactive)
growth ([2]; 10 µM): 110% (inactive)
growth ([2]; 100 µM): 102% (inactive)
growth ([4]; 10 µM): 104% (inactive)
growth ([4]; 100 µM): 10.5% (inactive)
growth ([5]; 10 µM): 101% (inactive)
growth ([5]; 100 µM): 8.35% (active)
growth ([6]; 10 µM): 110% (inactive)
growth ([6]; 100 µM): 14.2% (inactive)
growth ([7]; 10 µM): 113% (inactive)
growth ([7]; 100 µM): 67.1% (inactive)
growth ([9]; 10 µM): 104% (inactive)
growth ([9]; 100 µM): 57.8% (inactive)
growth ([10]; 10 µM): 124% (inactive)
growth ([10]; 100 µM): 54% (inactive)
growth ([11]; 10 µM): 108% (inactive)
growth ([11]; 100 µM): 38% (inactive)
growth ([12]; 10 µM): 106% (inactive)
growth ([12]; 100 µM): 29.1% (inactive)
growth ([13]; 10 µM): 109% (inactive)
growth ([13]; 100 µM): 19.8% (inactive)
growth ([14]; 10 µM): 85.2% (inactive)
growth ([14]; 100 µM): 37.1% (inactive)
growth ([15]; 10 µM): 114% (inactive)
growth ([15]; 100 µM): 2.47% (active)
growth ([16]; 10 µM): 95.8% (inactive)
growth ([16]; 100 µM): 16.1% (inactive)
growth ([17]; 10 µM): 97.5% (inactive)
growth ([17]; 100 µM): 50.3% (inactive)
growth ([18]; 10 µM): 120% (inactive)
growth ([18]; 100 µM): 42.6% (inactive)
growth ([19]; 10 µM): 112% (inactive)
growth ([19]; 100 µM): 101% (inactive)
